# PI5P4Ka inh – PI5P4K alpha (human) kinase inhibition; PI5P4Kalpha enzyme, ADP-Glo luminescence, 60 min; hits give low values; max response, %; hit rate 1.2% among 330,000; active = max response of -50% or lower; inconclusive = between -30% and -50%; inactive = -30% or higher; note: value at the top dose of about 77 µM; % is set by controls: 0 for no effect and ±100 for the full control effect
#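 Controls without substrate or without enzyme flank wells where PI5P4Kalpha converts substrate using 5 microM ATP (final). Incubation lasts 60 minutes at room temperature; ADP formed is read by ADP-Glo luminescence.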
# Pol iota inh – DNA polymerase iota (human) inhibition | AID 588590 | Q9UNA4 | hit rate 1% among 390,000 | Pol iota fluorescent replication assay, 10 min | Potency, µM (highest dose often 115 µM), without a hit: at the highest dose activity, negative = inhibition, actives largely listed as inhibitors; note: potency is the fitted concentration of half-maximal effect
#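 Pol iota at 10 nM preincubated 15 min with compounds at room temperature; reaction started with fluorescent substrate, 50 nM final. Fluorescence read kinetically at 0 and 10 min; buffer-only wells as negative control.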
# Pol kappa inh-1 – inhibitors of human DNA polymerase kappa; Q9UBT6; purified Pol kappa, fluorescent DNA synthesis assay, 10 min; Potency, µM (highest dose often 107 µM), for inactives: top-dose activity, negative = inhibition, hits mostly inhibitors; hit rate 0.53% among 400,000; note: potency is the fitted concentration of half-maximal effect; % is set by controls: 0 for no effect and ±100 for the full control effect
# Target sequence (Q9UBT6 whole entry, looked up): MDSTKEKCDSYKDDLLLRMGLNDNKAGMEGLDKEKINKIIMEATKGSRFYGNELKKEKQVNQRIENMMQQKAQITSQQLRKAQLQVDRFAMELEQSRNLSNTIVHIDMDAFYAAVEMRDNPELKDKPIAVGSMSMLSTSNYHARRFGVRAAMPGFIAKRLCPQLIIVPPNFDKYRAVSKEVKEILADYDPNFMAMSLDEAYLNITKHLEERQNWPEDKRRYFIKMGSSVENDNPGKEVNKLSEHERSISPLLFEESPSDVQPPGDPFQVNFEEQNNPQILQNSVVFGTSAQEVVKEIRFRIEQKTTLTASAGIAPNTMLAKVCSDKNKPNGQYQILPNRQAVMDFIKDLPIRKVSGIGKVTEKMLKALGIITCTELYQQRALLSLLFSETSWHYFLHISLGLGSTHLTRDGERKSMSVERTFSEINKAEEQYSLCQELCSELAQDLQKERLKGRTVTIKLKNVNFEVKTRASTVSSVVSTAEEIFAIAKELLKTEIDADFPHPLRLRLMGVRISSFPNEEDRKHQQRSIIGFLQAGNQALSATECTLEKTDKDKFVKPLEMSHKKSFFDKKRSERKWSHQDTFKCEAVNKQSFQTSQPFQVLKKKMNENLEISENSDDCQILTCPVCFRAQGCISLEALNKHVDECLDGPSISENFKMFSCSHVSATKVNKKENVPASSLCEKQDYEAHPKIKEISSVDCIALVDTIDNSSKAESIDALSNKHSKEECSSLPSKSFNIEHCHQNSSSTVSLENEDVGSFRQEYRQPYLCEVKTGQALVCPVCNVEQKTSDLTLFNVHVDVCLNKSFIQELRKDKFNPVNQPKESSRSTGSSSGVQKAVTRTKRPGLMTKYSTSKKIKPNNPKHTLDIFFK
#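 Inhibition of 10 nM Pol kappa is measured by a fluorescent read-out at 0 and 10 min following addition of 50 nM substrate (final), with a 15-min room-temperature compound preincubation.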
# WRN inhibitor – WRN helicase (human) inhibition | Potency, µM (series often up to 114 µM), inactives show top-dose activity change, negative = inhibition, actives largely listed as inhibitors | hit rate 0.46% among 360,000 | Q14191 | AID 651768 | WRN helicase unwinding, fluorescent forked duplex, kinetic; note: potency is the fitted concentration of half-maximal effect; % is set by controls: 0 for no effect and ±100 for the full control effect; nearly all actives have a fitted effect of over 55% in size
#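 Primary qHTS, 1536-well format. 20 nM WRN + compound, 15 min RT; start with 100 nM forked fluorophore/quencher duplex, 2 mM ATP (final); kinetic read ex 525/em 598 nm.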
# Pol beta inh – inhibitors of human DNA polymerase beta; Potency, µM (highest dose often 114 µM), for inactives: at the top dose activity change, negative = inhibition, most hits filed as inhibitors; Pol beta primer extension/strand displacement, fluorescence kinetic; P06746; hit rate 1.3% among 340,000; AID 485314; note: potency is the fitted concentration of half-maximal effect; % is set by controls: 0 for no effect and ±100 for the full control effect
#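 Curves were derived by four-parameter Hill fits of normalized qHTS data. The kinetic fluorescent primer-extension read was taken at 0 and 10 min after 50 nM substrate, following a 15 min room-temperature preincubation of 10 nM enzyme with compounds.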
# Pol eta inh-1 – DNA polymerase eta (human) inhibition; Potency, µM (top dose mostly 114 µM), inactives show at the highest dose activity change, negative = inhibition, usual class: inhibitors; Q9Y253; recombinant Pol eta, fluorescent DNA replication assay; hit rate 1.2% among 390,000; note: potency is the fitted concentration of half-maximal effect; % is set by controls: 0 for no effect and ±100 for the full control effect
#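 Pol eta at 10 nM preincubated with compounds 15 min at room temperature; reaction started with fluorescent substrate (50 nM final) and read kinetically at 0 and 10 min.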
# GALK confirm – confirmation of human galactokinase (GALK) inhibitors | Potency, µM (series often up to 115 µM), without a hit: at the top dose activity, negative = inhibition, most hits filed as inhibitors | hit rate 70% among 150 | AID 2015 | shares compounds with Pol eta inh-1 | purified GALK, Kinase-Glo ATP depletion luminescence
# Redox cycling – redox cycling activity in phenol red-HRP assay | shares compounds with Pol eta inh-1 | Phenol red-HRP H2O2 redox cycling, absorbance 600 nm | Potency, µM (highest dose often 115 µM), for the others: at the top dose activity change, negative = H2O2 signal, usual class: inhibitors | hit rate 40% among 150
# HEK293 viability – counter-screen for GALK inhibitors: HEK293 cell cytotoxicity | Potency, µM (series often up to 46.1 µM), for the others: at the top dose activity change, negative = cytotoxicity, most hits filed as inhibitors | AID 2547 | shares compounds with Pol eta inh-1 | hit rate 10% among 170 | HEK-293 viability, ATP luminescence (CellTiter-Glo), 24/48 h; note: potency is the fitted concentration of half-maximal effect; % is set by controls: 0 for no effect and ±100 for the full control effect
# Pol kappa inh-2 – Pol kappa (human) inhibition, cherry-pick confirmation | hit rate 76% among 920 | AID 720501 | purified Pol-kappa, fluorescent strand-displacement substrate | shares compounds with Pol eta inh-1 | Potency, µM, usual class: inhibitors; note: potency is the fitted concentration of half-maximal effect
# Pol eta inh-2 – confirmation of human DNA polymerase eta inhibitors | shares compounds with Pol eta inh-1 | Pol eta primer extension, TAMRA/BHQ fluorescence, 10 min | Potency, µM, most hits filed as inhibitors | hit rate 64% among 2,600; note: potency is the fitted concentration of half-maximal effect
# Active calls of the source: *; u = inconclusive; x = no result shown; [ ] = remark or other dose. Only some compounds are listed: those with a hit (about 2.8% of all), similar ones and a draw of the others. Unless noted, calls come from the whole dose curve; as a rule, active = well fitted curve in the direction sought with a large enough effect; inconclusive = small, poorly fitted or top-dose-only effect, or another doubt; inactive = no such curve, though single readings can be large; an effect the other way counts as inactive or inconclusive.
SMILES,PI5P4Ka inh,Pol iota inh,Pol kappa inh-1,WRN inhibitor,Pol beta inh,Pol eta inh-1,Pol eta inh-2,others
COCCN(C(=O)COC(=O)Cc1coc2cc(C)ccc12)c1c(N)n(Cc2ccccc2)c(=O)[nH]c1=O,u,35µM*,u,u,x,20µM*,60*,
CC(=O)N1CCc2c(sc(NC(=O)c3ccc([N+](=O)[O-])o3)c2C#N)C1,u,u,u,-22%[57.1 µM],u,20µM*,u,
C=CCN(CC=C)S(=O)(=O)c1ncn[nH]1,0,u,u,-20%[57.1 µM],u,8.9µM*,u,
O=C(N/N=C/C=C\c1ccco1)c1cccnc1,2,18µM*,79µM*,-30%[57.1 µM],19%,u,u,
COc1ccc(C(=O)/C=C/c2ccccc2)c(O)c1,8,u,-1%,-9%,-2%,-1%,x,
Cc1ccc(S(=O)(=O)NCCc2cn3ccsc3n2)cc1,x,20%,-5%[60.1 µM],x,u,-17%,x,
CC(C)(C)c1ccc(/C=N/N2C(=O)CSC2=S)cc1,-2,u,-17%,-1%,4%,-16%,x,
O=C(NCCN1CCC(n2c(=O)[nH]c3ccccc32)CC1)c1c(F)cccc1F,-1,x,x,4%,x,x,x,
CCOc1ccc(-c2nc3c(c(SCC(=O)Nc4ccccc4C)n2)Cc2ccccc2O3)cc1,x,0%,-16%,x,-13%,-10%,x,
CN(CC(=O)NC(=O)NCc1ccccc1)CC(=O)Nc1ccc(Cl)c(Cl)c1,25,22%,8%,-5%,x,-20%,x,
CC(C)(C)OC(=O)NCCCCC1=CC2=CC(=O)C(C)(O)C(=O)C2=CO1 (stereo not drawn),-80*,50µM*,79µM*,u,x,20µM*,60*,
N#C/C(=C\c1ccc(-c2cc(Cl)ccc2Cl)o1)C(=O)Nc1cccc2ncccc12,x,x,-7%[60.1 µM],x,x,x,x,
Cc1ccc(-n2c(-c3cc(-c4ccco4)[nH]n3)n[nH]c2=S)c(Br)c1,-12,135%,-7%,-16%,-10%,-11%,x,
O=C(C=Cc1ccco1)c1ccc([N+](=O)[O-])cc1,-13,46%,-20%,7%,x,-18%,x,
COc1ccc2c(c1)Oc1nc(-c3ccc(C)cc3)nc(SCC(=O)Nc3cccc(C(=O)O)c3)c1C2,x,x,x,x,x,x,x,Pol kappa inh-2=30*
CC(=O)Nc1ccc(C=NNc2ccc([N+](=O)[O-])cc2S(=O)(=O)Nc2ccccc2C(=O)O)cc1,-64*,u,-43%,-30%,x,50µM*,x,Pol kappa inh-2=u
Cc1ccc(Nc2nc(Nc3ccc(Cl)cc3)nc(N3CCOCC3)n2)cc1,x,-17%,-1%,x,x,x,x,
Cc1cc(C(=O)C(=O)Nc2nnc(C(C)C)s2)c(C)n1-c1ccccc1,x,11%,-4%,x,12%,40µM*,u,Pol kappa inh-2=21*
CC1CCc2c(sc3nc(-c4cc5ccccc5oc4=O)nc(Cl)c23)C1 (stereo not drawn),x,-21%,-20%,x,-21%,-1%,x,
Cc1cc(O)c(C=O)c(O)c1C(=O)O,x,x,-14%[60.1 µM],x,x,x,x,
Cc1ccc(CCNC(=O)c2c[nH]c3ccc(S(=O)(=O)Nc4ccc(C)cc4C)cc3c2=O)cc1,x,u,-14%[60.1 µM],x,u,50µM*,u,
Cc1cc(=O)oc2cc(O)ccc12,0,-7%,18%,4%,x,-7%,x,
COCc1cc(CN2CCCC2)c(O)c2ncccc12,x,63%,-16%,0%,-2%,-8%,x,GALK confirm=1%;Redox cycling=-3%;HEK293 viability=u
N#Cc1ccccc1OCC(=O)NC(=O)NCc1ccco1,u,u,-39%,-11%[11.6 µM],-29%,40µM*,u,
CCc1oc(C(=O)O)cc1COC,7,u,-29%,-22%[57.1 µM],22µM*,28µM*,30*,
SMILES,PI5P4Ka inh,Pol iota inh,Pol kappa inh-1,WRN inhibitor,Pol beta inh,Pol eta inh-1,Pol eta inh-2,others
COC(=O)c1ccc(CSc2ccc3nnc(-c4ccccn4)n3n2)o1,-5,19%,0%,2%,-4%,-16%,x,GALK confirm=-7%;Redox cycling=1%;HEK293 viability=-1%
O=C(NC(CO)(CO)CO)c1coc(=O)c(Br)c1,x,4%,-7%,2%,39%,-9%,x,
O=C(CSc1nc2c(cnn2-c2ccc(F)cc2)c(=O)[nH]1)Nc1ccc(Br)cc1,x,-5%,-10%,x,u,56µM*,u,Pol kappa inh-2=17*
O=C(COC(=O)Cc1ccc(S(=O)(=O)N2CCOCC2)s1)NCCc1ccccc1,x,u,u,u,22µM*,79µM*,u,
CCn1c(C)c(C)c2cc(C(=O)NCc3cccc(C)c3)ccc21,x,5%,-6%,x,-1%,-9%,x,
CCOC(=O)c1cc(S(=O)(=O)N2CCN(c3ccc(C(C)=O)cc3)CC2)[nH]n1,x,12%,-7%[60.1 µM],x,-23%,10%,x,
Cc1cc(=O)oc2c(CN3CC(C)OC(C)C3)c(O)c(Cl)cc12 (stereo not drawn),u,35µM*,u,u,14µM*,20µM*,u,Pol kappa inh-2=u

# Assay outcomes as filed in PubChem BioAssay.
